Results: PubChem BioAssay AID652042 (Broad Institute, 2013)
The whole screen tested about 1,100 compounds, of which about 350 (32%) were called active. The list is a sample of the results. Entries with a potency or affinity are not part of this list. Values without a mark were called inactive. The rule behind the calls is not given here.

Assay: viability loss in CEM21 cells – cell-based, CellTiter-Glo luminescence, cherry-picked, cytotoxicity control for viral fusion inhibitor project, dose response (AID 652042)
Settings: CellTiter-Glo ATP luminescence, 24 h; series mostly up to 35 µM

**Q.** For `Cc1ccc(C)c(CS(=O)(=O)c2cn(CC(=O)N3CCC(C)CC3)c3ccccc23)c1`, which activity change, negative = cytotoxicity is on record?
**A.** inactive

**Q.** With `CCCCN1CC(=O)N2[C@H]3c4ccccc4OC[C@@H]3[C@H](c3ccccc3)[C@]2(C)C1=O` as the compound, how does the activity change, negative = cytotoxicity read?
**A.** inactive

**Q.** With `COc1cc(CSc2nnnn2-c2ccc(C)cc2)cc(OC)c1OC` as the compound, how does the activity change, negative = cytotoxicity read?
**A.** inactive

**Q.** With `Cc1ccc(-n2nnnc2SCn2nnc3ccccc3c2=O)c(C)c1` as the compound, how does the activity change, negative = cytotoxicity read?
**A.** inactive

**Q.** For `O=C(NCc1ccccc1)[C@@H]1CCCN1C(=O)[C@@H]1CCCN1C(=O)c1cccc2ccccc12`, which activity change, negative = cytotoxicity is on record?
**A.** inactive

**Q.** For `Cc1ccc(S(=O)(=O)N2CCC(=O)N(CCOCc3ccc(C(F)(F)F)cc3)CC2)cc1`, which activity change, negative = cytotoxicity is on record?
**A.** inactive

**Q.** Which activity change, negative = cytotoxicity does the source give for `NC(=O)c1sc2nc3c(c(-c4ccccc4)c2c1N)CCC3` here?
**A.** inactive

**Q.** With `COc1ccc(N(CC(=O)NCCSCc2ccc(Cl)cc2)S(C)(=O)=O)cc1Cl` as the compound, how does the activity change, negative = cytotoxicity read?
**A.** inactive

**Q.** For `Cc1ccc(N2C(=O)N3[C@H](c4cccc(C)c4)[C@@H]4C(=O)N(Cc5ccccc5)C(=O)[C@@H]4[C@]3(C)C2=O)cc1`, which activity change, negative = cytotoxicity is on record?
**A.** inactive

**Q.** For `O=C(NCc1ccco1)c1ccc(Cn2c(=O)c3sccc3n(Cc3ccc(F)cc3)c2=O)cc1`, which activity change, negative = cytotoxicity is on record?
**A.** inactive

**Q.** Which activity change, negative = cytotoxicity does the source give for `CC(=O)Nc1ccc(C(=O)OCC(=O)NC(=O)NCc2ccccc2)cc1` here?
**A.** inactive

**Q.** With `CCCOc1ccc(C(F)(F)F)cc1NC(=O)CCc1c(C)noc1C` as the compound, how does the activity change, negative = cytotoxicity read?
**A.** inactive

**Q.** With `CCN(C[C@H]1N[C@@](CC)(C(=O)OC)[C@H]2C(=O)N(Cc3ccccc3)C(=O)[C@@H]12)S(=O)(=O)c1ccc(OC)cc1` as the compound, how does the activity change, negative = cytotoxicity read?
**A.** inactive

**Q.** With `O=C1CC(C(=O)N(CC2CCCO2)C(C(=O)NC2CCCCC2)c2ccncc2)CS1` (stereo unspecified) as the compound, how does the activity change, negative = cytotoxicity read?
**A.** inactive

**Q.** Which activity change, negative = cytotoxicity does the source give for `OC1(c2ccc(OC(F)F)cc2)CSC(=Nc2cccnc2)N1C1CC1` (stereo unspecified) here?
**A.** inactive

**Q.** With `COc1ccc(S(=O)(=O)N(C)C[C@@H]2Oc3ccc(NC(=O)C4CCCCC4)cc3CC(=O)N([C@@H](C)CO)C[C@@H]2C)cc1` as the compound, how does the activity change, negative = cytotoxicity read?
**A.** inactive

**Q.** Which activity change, negative = cytotoxicity does the source give for `Cc1noc(C)c1S(=O)(=O)N(C)C[C@@H]1Oc2ccc(NC(=O)NC3CCCCC3)cc2CC(=O)N([C@H](C)CO)C[C@@H]1C` here?
**A.** inactive

**Q.** Which activity change, negative = cytotoxicity does the source give for `C[C@H]1CN([C@@H](C)CO)C(=O)Cc2cc(NC(=O)Cc3ccccc3)ccc2O[C@H]1CN(C)S(=O)(=O)c1cccs1` here?
**A.** inactive

**Q.** For `CC(C)(C)c1ccc(-c2noc(CCC(=O)NCC3CCCO3)n2)cc1` (stereo unspecified), which activity change, negative = cytotoxicity is on record?
**A.** inactive

**Q.** For `O=C(c1cc(COc2cccc(C(F)(F)F)c2)on1)N1CCC(c2ccncc2)CC1`, which activity change, negative = cytotoxicity is on record?
**A.** inactive

**Q.** With `CCCNC(=O)C[C@@H]1C[C@H]2c3cc(NC(=O)Cc4ccncc4)ccc3O[C@H]2[C@@H](CO)O1` as the compound, how does the activity change, negative = cytotoxicity read?
**A.** inactive

**Q.** For `O=C(NCCc1ccccc1F)c1ccc2c(c1)OCCO2`, which activity change, negative = cytotoxicity is on record?
**A.** inactive

**Q.** With `O=C(CCNC(=O)c1ccc(Br)cc1)NNC(=O)COc1ccccc1F` as the compound, how does the activity change, negative = cytotoxicity read?
**A.** inactive

**Q.** Which activity change, negative = cytotoxicity does the source give for `COc1ccc(NS(=O)(=O)c2ccc3c(c2)OCCO3)cc1OC` here?
**A.** inactive

**Q.** With `Nc1c(S(=O)(=O)c2ccccc2)cnc2c(-c3ccc(F)cc3)cnn12` as the compound, how does the activity change, negative = cytotoxicity read?
**A.** inactive

**Q.** For `COC(=O)CNC(c1ccccc1)c1cc(C)ccc1NC(=O)CNC(=O)OCc1ccccc1` (stereo unspecified), which activity change, negative = cytotoxicity is on record?
**A.** inactive

**Q.** Which activity change, negative = cytotoxicity does the source give for `COc1ccc(C(C(=O)NC(C)(C)C)N(CCC(C)C)C(=O)CCC(=O)Nc2cc(C)on2)cc1` (stereo unspecified) here?
**A.** inactive

**Q.** With `CCN(CC)c1nc(Nc2ccccc2)nc(Oc2ccc(=O)[nH]n2)n1` as the compound, how does the activity change, negative = cytotoxicity read?
**A.** inactive

**Q.** With `COc1ccc2c(c1)OC[C@H]1[C@H]2N2C(=O)CN(Cc3ccc(C)cc3)C(=O)[C@@]2(C)[C@H]1c1ccccc1` as the compound, how does the activity change, negative = cytotoxicity read?
**A.** inactive

**Q.** Which activity change, negative = cytotoxicity does the source give for `C[C@H]1NC(=O)[C@@]2(C)[C@H](c3ccccc3)[C@H]3COc4ccccc4[C@@H]3N2C1=O` here?
**A.** inactive

**Q.** Which activity change, negative = cytotoxicity does the source give for `Cc1ccc(-n2nc3c(c2NC(=O)c2ccco2)CS(=O)C3)cc1` (stereo unspecified) here?
**A.** inactive

**Q.** Which activity change, negative = cytotoxicity does the source give for `C=CCN1C(=S)CC(c2ccccc2)=Nc2ccccc21` here?
**A.** inactive

**Q.** For `O=C(c1ccc2c(c1)OCO2)N(CC1CCCO1)C1(C(=O)NC2CCCCC2)CCCCC1` (stereo unspecified), which activity change, negative = cytotoxicity is on record?
**A.** inactive

**Q.** With `CON(C)c1nc(OCCNC(=O)OCc2ccc(Cl)cc2C)nc(N(C)C)n1` as the compound, how does the activity change, negative = cytotoxicity read?
**A.** inactive

**Q.** Which activity change, negative = cytotoxicity does the source give for `Cc1ccc(S(=O)(=O)N2CCCCC2)cc1C(=O)NCCC1=CCCCC1` here?
**A.** inactive

**Q.** Which activity change, negative = cytotoxicity does the source give for `Cc1ccc(C(=O)NCc2ccccn2)cc1S(=O)(=O)N1CCCCC1` here?
**A.** inactive

**Q.** With `O=S(=O)(NCC[C@H]1CC[C@H](NS(=O)(=O)c2ccccc2Cl)[C@H](CO)O1)c1ccc(Cl)cc1` as the compound, how does the activity change, negative = cytotoxicity read?
**A.** inactive

**Q.** For `O=S(=O)(NCC[C@@H]1CC[C@@H](NS(=O)(=O)c2ccccc2Cl)[C@H](CO)O1)c1ccc(Cl)cc1`, which activity change, negative = cytotoxicity is on record?
**A.** inactive

**Q.** For `COc1cc(-c2nc3oc4ccccc4c(=O)c3c(=O)n2Cc2ccco2)cc(OC)c1OC`, which activity change, negative = cytotoxicity is on record?
**A.** inactive

**Q.** Which activity change, negative = cytotoxicity does the source give for `CCOC(=O)c1c(CSc2cccs2)n(C)c2cc(Br)c(O)c(CN(C)C)c12` here?
**A.** inactive

**Q.** With `CCOC(=O)c1c(CSc2ccsc2)n(C)c2cc(Br)c(O)c(CN(C)C)c12` as the compound, how does the activity change, negative = cytotoxicity read?
**A.** inactive

**Q.** For `CCN(CC)S(=O)(=O)c1ccc(NC2c3ccccc3C(=O)N2Cc2ccc3c(c2)OCO3)cc1` (stereo unspecified), which activity change, negative = cytotoxicity is on record?
**A.** inactive

**Q.** Which activity change, negative = cytotoxicity does the source give for `O=S(=O)(NCCc1csc(-c2cccnc2)n1)c1ccc(Cl)s1` here?
**A.** inactive

**Q.** For `COc1cccc(/C=N/NC(=O)CC2C(=O)NN=C2C)c1O` (stereo unspecified), which activity change, negative = cytotoxicity is on record?
**A.** inactive

**Q.** Which activity change, negative = cytotoxicity does the source give for `CC(C)(C)OC(=O)N1CCc2onc(-c3ccc(Br)cc3)c2C1=O` here?
**A.** inactive

**Q.** With `C=CC[n+]1c(-c2ccc(C)cc2)csc1NNC(=O)Nc1ccccc1` as the compound, how does the activity change, negative = cytotoxicity read?
**A.** 1.1% [at 8 µM]

**Q.** With `COc1ccc(C(C)=O)cc1CC1(C)C(=O)Nc2ccc(-c3ccccc3OC)cc21` (stereo unspecified) as the compound, how does the activity change, negative = cytotoxicity read?
**A.** inactive

**Q.** For `COc1cc(OCC(=O)NC(C)C)cc2c1C(=O)O[C@@H](C)CCCC(=O)CCCCC2`, which activity change, negative = cytotoxicity is on record?
**A.** inactive

**Q.** Which activity change, negative = cytotoxicity does the source give for `CSc1cccc(N2CC(C(=O)Nc3cccc(S(=O)(=O)N4CCCC4)c3)CC2=O)c1` (stereo unspecified) here?
**A.** inactive

**Q.** Which activity change, negative = cytotoxicity does the source give for `CSc1ccc(CN(C)C(=O)c2cccc(S(=O)(=O)N3CCN(Cc4ccccc4)CC3)c2)cc1` here?
**A.** inactive

**Q.** Which activity change, negative = cytotoxicity does the source give for `COc1cc(NC2c3ccccc3C(=O)N2Cc2ccc3c(c2)OCO3)cc(OC)c1OC` (stereo unspecified) here?
**A.** inactive

**Q.** For `O=C(NC12CC3CC(CC(C3)C1)C2)OCCNC1CCCCC1`, which activity change, negative = cytotoxicity is on record?
**A.** inactive

**Q.** Which activity change, negative = cytotoxicity does the source give for `O=C1CCCC2=C1C(c1cccs1)Nc1ccccc1N2` (stereo unspecified) here?
**A.** inactive

**Q.** With `CC[C@]1(C(=O)OC)[C@H]2C(=O)N(Cc3ccccc3)C(=O)[C@H]2[C@H]2CN=C(SCc3ccc(C#N)cc3)N21` as the compound, how does the activity change, negative = cytotoxicity read?
**A.** inactive

**Q.** For `CCOc1ccc(NS(=O)(=O)c2ccc(C(=O)N(C)CCc3ccc(OC)c(OC)c3)cc2)cc1`, which activity change, negative = cytotoxicity is on record?
**A.** inactive

**Q.** Which activity change, negative = cytotoxicity does the source give for `CC(C)C[C@@H](CN(C)N=O)N(C[C@H](Cc1ccccc1)N(CCc1ccccc1)N=O)N=O` here?
**A.** inactive
